Molecules are shown by their SMILES. The campaign covered roughly 150,000 compounds. About 180 (0.12%) were called active. Entries that show only a call come without a potency. Not shown: some 6% with an inconclusive outcome. This is one part of a sample in which actives are shown more often than they occur. A number with no mark means an inactive call. Calls follow the shape of the dose curve; as a rule, active = well fitted cell-killing curve with a large enough effect; inconclusive = small, poorly fitted or top-dose-only effect, or effect the other way; inactive = flat fitted curve, though single readings scatter.
Potency is read from the fitted curve at half-maximal effect.

A short description of the assay: GF-AFC viability counterscreen for inhibitors of alpha-synuclein gene (SNCA) expression. Also: nearly all actives have a fitted effect of over 30% in size. The settings on record: HEK-293-SNCA-luc viability, GF-AFC fluorescence, 24 h; series mostly up to 57.1 µM. An excerpt:
Assay Submitter (PI): Daniel R. Scoles Ph.D.
Department of Neurology, University of Utah, Salt Lake City, Utah
Accumulation of alpha-synuclein is a main underlying pathological feature of Parkinson's disease (PD) and alpha-synucleinopathies, for which lowering expression of the alpha-synuclein gene (SNCA) is a potential therapeutic avenue. Using a cell-based luciferase reporter of SNCA expression we performed a quantitative high throughput screen (qHTS) of 155,885 compounds in dose response. The screening assay was generated using genome editing to insert the luciferase gene downstream and in frame of the SNCA gene in HEK-293 cells (1). A viability counterscreen using GF-AFC was used to eliminate cytotoxic and false positive compounds. After in silico analysis (clustering, removal of frequent hitter nuisance chemotypes), inhibitor compounds from the primary screen were selected for follow up and re-tested at 11-doses in the SNCA-luc cells (luciferase and GF-AFC confirmation), and in CMV-luc expressing cell line to flag general transcriptional repressors.
Described herein are the results of the GF-AFC viability counterscreen for SNCA inhibitors; inactivity (no decrease in fluorescence signal, not cytotoxic) is the desired output for this assay.
1. Dansithong, W., Paul, S., Scoles, D. R., Pulst, S. M., and Huynh, D. P. (2015) Generation of SNCA Cell Models Using Zinc Finger Nuclease (ZFN) Technology for Efficient High-Throughput Drug Screening. PLoS ONE 10, e0136930.
SEQUENCE No. (e.g., 1, 2, 3, etc.); […] (e.g., Cells, Incubation, Reagent, etc.); VALUE; DESCRIPTION
1; Cells; 4 uL; Dispense 1500 HEK-293-SNCA-luc cells/well into Greiner 1536-well white / solid bottom tissue culture treated plate. The plate was covered with metal lids with gas-exchange holes.
2; Incubate; 24 hours; Incubate at 37C, 5% CO2, 95% RH.
3; Compounds; 23 nL; Compounds and controls were transferred via a Kalypsys Pin Tool (Wako USA) equipped with a 1536-slotted pin array. The plate was covered with metal lids with gas-exchange holes.
4; Incubate; 24 hours; Incubate at 37C, 5% CO2, 95% RH.
5; Dispense; 1 uL; Dispense Gly-Phe-7-amino-4-trifluoromethylcoumarin (GF-AFC, prepared at 125 uM in PBS) was added. The plate was covered with metal lids with gas-exchange holes.
6; Incubate; 30 min; Incubate at 37C, 5% CO2.
7; Detector; Fluorescence; Measure fluorescence with ViewLux microplate reader (PerkinElmer) equipped with 405/10 excitation and 540/25 emission filters.
8; Dispense; 3 uL; Dispense ONE-Glo ([…]) lucifase detection reagent was added to each well. Plates were covered with metal lids with gas-exchange holes.
9; Incubate; 15 min; Incubate at room temperature.
10; Detector; Luminescence; Measure luminescence with ViewLux microplate reader (PerkinElmer) equipped with clear filters.
NOTES (numbers refer to sequence above)
1; HEK-293-SNCA-luc were cultured and suspended in phenol-red free DMEM (4.5 g/L glucose, 25 mM HEPES, cat #21063 (Thermo)).
3; Compounds were added to the assay plate in an 11-point intra plate dose response, 1:3 titration in DMSO with a final concentration range of […]. Vehicle-only plates, with DMSO being pin-transferred to every well, were inserted at the beginning of screening runs to confirm expected assay performance. Activity was normalized to wells containing medium only (-100% activity, full inhibition) and SNCA-luc cells treated with DMSO vehicle control (0% activity), contained on the same plate as test samples.
10; Signals were analyzed, and dose-response curves were fit using the Hill equation. Compounds in curve classes -1.1, -1.2, -2.1, -2.2 in the SNCA-luc assay were considered active. Compounds were eliminated from further consideration if also active (curve class -1.1, -1.2, -1.3, -1.4, -2.1, -2.2, -2.3, -2.4) in the GF-AFC cytotoxicity assay.
A general note: A counterscreen serves to expose hits that act by an unwanted route or on another target.
For the compound `O=C(C1CCCC1)N1C[C@@H](CO)[C@H](c2ccncc2)C1`, the Potency is 20 µM (active). The same measure, in the same setting: the result for `O=C([C@H]1CCCN1C(=O)c1ccc(Cl)nc1)N1CCCC(c2nc3ccncc3[nH]2)C1` (some centres not stated) reads “inactive”; that for `COc1cccc(-c2cn3c(n2)N(C(=O)Cc2ccccc2)CCC3)c1`, “inactive”.

With `COc1ccccc1-c1cccc(CN2CCCC(C(=O)NCC3CC3)C2)c1` (configuration not stated), the Potency result is “inactive”. For `CC(C)c1nc(-c2ccc(OC3CCN(C(=O)CCc4nc5ccccc5[nH]4)C3)cc2)no1` (configuration not stated), the Potency result was “inactive”. For `Cc1ccc(C(=O)N2CCCC(c3nc(C4CCOCC4)no3)C2)cn1` (configuration not stated), the Potency entry is “inactive”. Still for that read-out and setting: the result for `Cc1cccc(OCC2CCCN(c3ncncn3)C2)c1` (configuration not stated) reads “inactive”.

As to `Cc1ccc(C(=O)N2CCC(C(=O)N3CCC(c4nc5ncccc5[nH]4)CC3)C2)cc1` (configuration not stated), the Potency result was “inactive”. Still for that read-out and setting: the result for `O=C(Cc1ccc(F)cc1)N1CN=C(C2CCN(Cc3ccc(F)cc3)CC2)N1` reads “inactive”; that for `COC(=O)[C@@H]1Cc2c([nH]c3ccccc23)[C@H]2C[C@@H](NCCN3CCOCC3)C[C@@H](c3ccccc3F)N21`, 28.2 µM (active); that for `O=C(CCc1ccccc1)Nc1ccc([C@@H](O)[C@H]2COCC(=O)N2Cc2ccccc2F)cc1`, “inactive”. For the compound `CC(CCc1ccccc1)NC(=O)CN1C(=O)NC(c2ccccc2Cl)C2=C1COC2=O` (configuration not stated), the Potency entry was “inactive”.

On to `COc1ccccc1CN1Cc2cc(NC(=O)C3CCCC3)ccc2OC(C)C1=O` (configuration not stated), for which the Potency entry was “inactive”. Same read-out and setting: to `Cc1cccc(N2Cc3c(NCCCN4CCCCC4)ncnc3N(C)CC2=O)c1` belongs “inactive”; to `O=C(CCC[C@H]1NC[C@@H]2C[C@H]1CN(Cc1ccccc1)C2)N1CCN(C2CCCCC2)CC1`, “inactive”; to `Cc1cccc(CN2CCCN(Cc3ccncc3)C(c3ccccc3)CC(=O)NCC2)c1` (configuration not stated), “inactive”. On the same count and under the same terms, to `COc1ccc2cc(CN3CCNC(=O)C3C)c(-c3cccs3)nc2c1` (configuration not stated) belongs “inactive”. As to `CCOc1ccccc1CN1CCC(Cc2nc(-c3cccnc3)n[nH]2)C1` (configuration not stated), the Potency result was “inactive”. Regarding `Cc1cc(NC(=O)c2ccc3c(c2)N(C)C2CCCCCN2C3=O)ccc1F` (configuration not stated), the activity change, negative = cytotoxicity is -3.22% [at 12.5 µM].

Take `O=C(NCc1cccnc1)c1cn2cc(-c3cccc(C(F)(F)F)c3)sc2n1`: the Potency entry is “inactive”.

As for `O=C(C1CC=CC1)N1CCC2(CC1)NCCc1c2[nH]c2ccccc12`, the activity change, negative = cytotoxicity is -15.1% [at 12.5 µM]. With `CCOc1ccc(NC(=O)CN(Cc2ccccc2)S(=O)(=O)c2ccc(Cl)cc2)cc1`, the Potency entry is “inactive”. Still for that read-out and setting: the result for `CCN(CC)CCCCNc1ncc2cc(-c3c(Cl)cccc3Cl)c(NC(=O)NC(C)(C)C)nc2n1` reads 15 µM (active). As for `O=C(CCCc1c[nH]c2ccccc12)N1CCC2(CC1)CC(CCOCC1CC1)CCO2` (configuration not stated), the Potency result was “inactive”. With `Cc1cccc(C(=O)N2CCC(OC3CCN(Cc4ccccc4)CC3)CC2)c1`, the Potency result was “inactive”.

On to `COc1ccc(S(=O)(=O)N2CCC3(CCC(=O)N(CC4CC4)CC3)CC2)cc1`, for which the Potency result was “inactive”.

On to `Cc1ccc(CN2CCCCCNC(=O)[C@H]3C[C@H](C(=O)N4CCc5ccccc5C4)C[C@H]32)o1`, for which the Potency result is “inactive”. Consider `O=C1NC2(CCN(C(=O)c3ccccc3)C2)COc2ccccc21` (configuration not stated), for which the Potency result was “inactive”. Regarding `O=C(c1cccc(O)c1)N1CCNc2cnc(Nc3cccc(F)c3)nc2C1`, the Potency result was “inactive”. As to `O=C(C1CCN(c2nc(-c3ccccc3)nc3c2CCC3)CC1)N1CCC[C@H]1CO`, the Potency entry is “inactive”.

For `COCCC(=O)N1CCCCCCNC(=O)[C@@H]2CCCC[C@@H]21`, the Potency entry is “inactive”. On the same count and under the same terms, the result for `COCCN1C(=O)CS(=O)(=O)C12CCN(C(=O)c1ccc(C)s1)CC2` reads “inactive”.

For the compound `O=C(NC1CCCc2c1[nH]c1c(Cl)cccc21)c1ccco1` (configuration not stated), the Potency entry was “inactive”. Consider `O=C(NCC1CC1)c1cn(C2CN(C(=O)C3CCOC3)C2)nn1` (configuration not stated), for which the Potency result is “inactive”. On to `O=C(NCCC1CCN(C(=O)Nc2ccc(F)cc2)CC1)c1ccccn1`, for which the Potency result is “inactive”. Still for that read-out and setting: the result for `COc1ccc(CC(=O)N2CC[C@@H](CC(=O)O)[C@@H](CCN3CCNCC3)C2)cc1` reads “inactive”. Same read-out and setting: to `CCNC(=O)N1CCCC1c1noc(CCC(=O)NC2CCCC2)n1` (configuration not stated) belongs “inactive”; to `CCOc1ccccc1NC(=O)N1CCCN(C)c2ccccc21`, “inactive”. Regarding `O=C(c1ccon1)N1CC[C@@H]2[C@@H](CCC(=O)N2CC2CCNCC2)C1`, the Potency result was “inactive”. The same measure, in the same setting: the result for `COC(=O)C1=C(C)N=C2SC=C(CC(=O)N3CCCC3)N2C1c1cccc(F)c1` (configuration not stated) reads “inactive”; that for `COCCN1CCOC2(CCN(Cc3ccc(C(C)C)cc3)CC2)C1=O`, “inactive”. `COc1ccc(CNC(=O)C2CCN(c3cc(C(F)(F)F)nc(C)n3)CC2)cc1`: the Potency result is “inactive”. Same read-out and setting: to `COCC1CN(C2CCC2)CC12CCN(C(=O)c1ccc(C)s1)CC2` (configuration not stated) belongs “inactive”; to `CN(Cc1ccsc1)C(=O)C1CCCN(C2CCN(C(=O)C3CC3)CC2)C1` (configuration not stated), “inactive”. On the same count and under the same terms, to `Cc1cc(N2CCC3(CC2)CC(c2ccccc2)C(=O)N3C)ncn1` (configuration not stated) belongs “inactive”; to `COc1ccc(CN2CC(Oc3ccc(F)c(F)c3)C2)cc1`, “inactive”. Regarding `CC1(c2ccccc2)N(Cc2ccc(O)cc2)C(=O)OC12CCN(Cc1ccc(C#N)cc1)CC2` (configuration not stated), the Potency entry is “inactive”.
